# Assay results as given in PubChem BioAssay (NCI).
# Compounds without any hit were thinned out: in the full panel of roughly 83,000, 20% have a hit.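 Interpretation: 100, growth as untreated; towards 0, rising growth inhibition; 0, no net growth; 0 to -100, cell death. Compounds scoring below 10 were considered active.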 Values without a mark were called inactive. The source made the active and inactive calls.
# Experiments:
# Experiment in all cases: NCI-60 one-dose screen, 48 h (100 = growth as untreated, 0 = no growth, -100 = all killed)
# SR leukemia = conditions: 10 µM unless noted
# RPMI-8226 leukemia = conditions: 10 µM unless noted
# OVCAR-8 ovarian = conditions: 10 µM unless noted
# OVCAR-5 ovarian = conditions: 10 µM unless noted
# OVCAR-4 ovarian = conditions: 10 µM
# SK-OV-3 ovarian = conditions: 10 µM unless noted
# IGROV1 ovarian = conditions: 10 µM unless noted
# OVCAR-3 ovarian = conditions: 10 µM unless noted
# HS 578T breast = conditions: 10 µM unless noted
# NCI/ADR-RES ovarian = conditions: 10 µM unless noted
# T-47D breast = conditions: 10 µM unless noted
# BT-549 breast = conditions: 10 µM unless noted
# SW-620 colon = conditions: 10 µM unless noted
# MCF7 breast = conditions: 10 µM unless noted
# HCT-116 colon = conditions: 10 µM unless noted
# HCC-2998 colon = conditions: 10 µM unless noted
# KM12 colon = conditions: 10 µM unless noted
# MDA-MB-435 melanoma = conditions: 10 µM unless noted
Compound,growth (SR leukemia),growth (RPMI-8226 leukemia),growth (OVCAR-8 ovarian),growth (OVCAR-5 ovarian),growth (OVCAR-4 ovarian),growth (SK-OV-3 ovarian),growth (IGROV1 ovarian),growth (OVCAR-3 ovarian),growth (HS 578T breast),growth (NCI/ADR-RES ovarian),growth (T-47D breast),growth (BT-549 breast),growth (SW-620 colon),growth (MCF7 breast),growth (HCT-116 colon),growth (HCC-2998 colon),growth (KM12 colon),growth (MDA-MB-435 melanoma)
CCOC(=O)Nc1ccc2c(c1)/C(=N\NC(=S)NC)c1ccccc1-2,63.9%,58.7%,83%,97.8%,92.3%,112%,100%,95.6%,90.4%,76.7%,66.7%,94%,93.6%,74.6%,87.6%,88.2%,71%,–
COc1cc2c(cc1OC(C)=O)C(=O)CCCC2,121%,109%,98.3%,103%,95.1%,117%,78.8%,114%,84.3%,97.7%,101%,–,95.8%,92.3%,82.6%,-10.1% (active),106%,102%
COc1ccc2c(c1)c(-c1noc(-c3cn(C)c4ncc(F)cc34)n1)cn2C,83.8%,92.1%,63.7%,87.6%,18.4%,79.1%,69.6%,42%,91%,68.3%,76.8%,–,82%,54.6%,80.7%,90%,87.8%,77.1%
COc1ccc(C=C2c3ccccc3-c3ccccc32)cc1,23.4%,68.2%,67.1%,92.4%,80.2%,60.6%,58.3%,18%,56.3%,20.2%,46.6%,–,19.4%,13%,16.9%,73.6%,24.8%,-10.4% (active)
CC(C)[C@H]1COC(=O)N1[C@@H]1C(=O)N([C@@H](CCC(=O)N2CCN(C3CCCC3)CC2)C(=O)N[C@@H]2CCCc3ccccc32)[C@@H]1/C=C/c1cccc(Cl)c1,19.2%,22.2%,74.5%,105%,68.3%,88.1%,48.4%,69%,64.3%,64.1%,61.4%,–,61.9%,34.7%,32.7%,51.8%,48.8%,32.7%
O=C1COCCN1c1ccc(NCc2cn(Cc3ccccc3)c3ccccc23)cc1,58.3%,86.8%,93.7%,-23.8% (active),62.6%,34.3%,15.5%,80.9%,89.4%,101%,44.9%,–,84.9%,63.9%,62.9%,105%,104%,97.9%
COc1ccc(NC(=O)Nc2ccc(-c3cccnc3)cc2N2CCC(CO)CC2)cc1,95.2%,54.4%,79.1%,49.6%,73.8%,71.7%,110%,40.2%,62.6%,64.4%,68.8%,–,65.2%,31.8%,12.5%,42%,38.8%,26%
CCN=Cc1c(O)c(O)c(C(C)C)c2cc(C)c(-c3c(C)cc4c(C(C)C)c(O)c(O)c(C=NCC)c4c3O)c(O)c12,27%,34.8%,39.2%,63.4%,31.7%,63.4%,46.8%,32.5%,57.8%,47.9%,35%,–,29.2%,27.3%,22.5%,38.9%,21.3%,68.1%
O=C(CCNCc1ccccc1)c1ccccc1,109%,105%,112%,103%,119%,109%,114%,102%,110%,105%,104%,–,109%,102%,106%,107%,96.7%,109%
COc1ccc2[nH]c(C(=O)N3CCN(C(=O)OCc4ccc5c(Br)cc(Br)c(O)c5n4)CC3)cc2c1,4.37% (active),-38.9% (active),-73.2% (active),-89.3% (active),-85.2% (active),-70.7% (active),-90.7% (active),-93.9% (active),-22.5% (active),-17.4% (active),-62.5% (active),–,-70.3% (active),-58.4% (active),-87.1% (active),-90.7% (active),-59.8% (active),-86.6% (active)
O=C(CCCCCCSc1nc(-c2ccc(Cl)cc2)cc(-c2ccc(Cl)cc2)n1)NO,5.47% (active),34.9%,20.5%,39.4%,35.9%,17.4%,27.6%,22.9%,69.5%,3.91% (active),13.2%,–,35.8%,14.5%,18.4%,78.7%,47.4%,43.5%
Nc1cc(Cl)cc2cccnc12,94%,92.9%,111%,101%,117%,95%,126%,119%,114%,101%,112%,–,102%,95.2%,109%,93.5%,101%,106%
O=C(OCc1ccc2c(Cl)cc(Cl)c(O)c2n1)N1CCNCC1,14.5%,44.2%,28.7%,55.5%,23.4%,40.9%,34.8%,33.8%,53.4%,9.22% (active),29.9%,–,26.2%,34.6%,27.5%,60.2%,31.5%,48.9%
CC1Cc2c(Cl)ncnc2N(C)c2ccc(O)cc21 (stereo unspecified),90.3%,68.5%,29.7%,102%,27%,31.7%,103%,50.8%,28.8%,17.3%,81.7%,–,38.1%,55.1%,65.6%,59.4%,10.4%,30.5%
NNC(=O)c1ccc(C(=O)NN)cc1,126%,104%,84.9%,113%,127%,119%,116%,112%,97.9%,104%,133%,–,99.2%,106%,108%,100%,107%,106%
CCCn1ccnc1C(O)c1ccc(OCc2ccccc2)c(OC)c1 (stereo unspecified),96.1%,93.9%,96.7%,93.3%,96.5%,87.7%,96.9%,95.7%,109%,91.3%,83.3%,–,98%,85.4%,92.6%,95.8%,101%,94.3%
C[C@@H](NC(=O)[C@@H](CC(=O)N1CCC(N2CCCCC2)CC1)N1C(=O)[C@@H](N2C(=O)OC[C@@H]2c2ccccc2)[C@H]1/C=C/c1cccc(Cl)c1)c1ccccc1,-22.4% (active),54.7%,86.8%,115%,78.6%,86.7%,86%,74.4%,63.2%,98%,29.9%,–,66.3%,20.8%,53.7%,28.5%,71.3%,1.09% (active)
O=C(CCN1CCCCC1)c1ccc2ccccc2c1,103%,77.5%,99.9%,117%,114%,105%,104%,98.6%,104%,109%,91%,–,107%,87.8%,103%,109%,102%,110%
